biological target: MAPK4; experiment: pooled miR-30 sensor sort-seq; sequence = guide strand; conditions: shRNA
Note: reference of the scale not given here.

Sequence | sensor-assay potency score (higher = more potent)
TTAGTAGTTATAACAATTCCTC | -0.514
TTGTAGTCGCAGGAGCGCCCGT | -1.23
TTGCTGTTGACACCTCTCTTTT | -1.31
TCTCCTAACACATTTGCTCTAT | -0.331
TTCTTCACAGCGACCTTCCGGC | 0.22
TAATGCTGATCAACGATCCTTG | 0.275
TCTGAATAAAAGAACATCGAAT | -0.719

biological target: MAPKAPK2; experiment: as above; conditions: shRNA

Sequence | sensor-assay potency score (higher = more potent)
TTGATCTGCAGGCCGGACTTGA | -0.944
TTTTTTATCTTGATCTGCTCGT | 0.773
TTTTATCTTGATCTGCTCGTAG | 0.563
TTTATCTTGATCTGCTCGTAGT | -0.523
TTGAAGATCTGCAAAACTTTGC | 0.0666
TTTTTATCTTGATCTGCTCGTA | 0.0929
TTGATTGCATGATCCAAGGGTG | -0.156
TCCTCTGATACTTCTGACCATT | -1.62
TCGTACACATCCACGATCCGTA | 0.149
TTTGTTGATTGCATGATCCAAG | -0.653
TTGTAGTCATCGATGATGGCGT | -0.252
TTCTCTTTCTGTGAATGCCTGG | -0.0857

biological target: MAPKAPK5; experiment: as above; conditions: shRNA

Sequence | sensor-assay potency score (higher = more potent)
TAACTGGACCACTAATTCCAGC | -1.31
TTTCTTCGCATATCCTTTGGGA | -0.249
TTGCTCTTCTATCACCTGCTTC | -0.717
TATCTGTGAATCCACGACCATT | -1.59
ATAATCTGAACTATGTTTGGGT | 0.519
TAGTCGATCTACTTTATCTGTG | -0.684
TATGATGCCAGATTTCTCCTTC | 0.745
TTTACACAGACTCTAACTGGAC | -0.371
TTCAATAATCTGAACTATGTTT | -0.32
TATTCTTCTAAAATGGAAGTTT | -0.731
TTAGTCGATCTACTTTATCTGT | -0.383
TCTGACTCCACTCTTCCTCTGG | 0.0951

biological target: MARCH9; experiment: as above; conditions: shRNA

Sequence | sensor-assay potency score (higher = more potent)
TAGTACTCCTCCTCGTCGCCGT | -0.394
TACTTGAAGTAGCAGAGCTCAC | -1.11
ATTTAGGACCTTCCACTGCTGG | -1.22
TGCAAGATTGTATAACCGCAGC | -1.34
TATGGCAGCAATCTGGACCTTC | -0.025
TAATTTAGGACCTTCCACTGCT | 0.933
TTGAAGATGCGGTAGACAGAGG | -1.26
TTGTCCAGCTGGTACCTCCAGC | -0.754
TAGCAGAGCTCACAGCTCCAGG | -0.864
